Only some compounds are listed: those with a hit (about 7.9% of all), similar ones and a draw of the others.
SW480 rerep – DNA re-replication induction in SW480 cells; 340,000 compounds, 1.8% hits; Potency, µM (titrated, usually from 46.1 µM), usual class: activators; SW480 DNA re-replication, Hoechst DNA content imaging, 48 h; note: nearly all actives have a fitted effect of over 55% in size
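250 cells/well; 23 nL cpd via pin tool; 48 hr, 37 C, 5% CO2; Hoechst 40 min; imager read of total nuclear intensity, ex 405/em 500-530 nm.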
MCF10A rereplic – inducers of DNA re-replication in MCF 10A breast cells. 350,000 compounds, 2.9% hits. MCF 10A DNA re-replication, Hoechst nuclear intensity, 48 h. Potency, µM (highest dose often 46.1 µM), usual class: activators; note: nearly all actives have a fitted effect of over 50% in size
HT1080-NT tox – kills 2HG-producing HT-1080-NT fibrosarcoma cells; Potency, µM (top dose mostly 46.1 µM), most hits filed as cytotoxic; AID 686970; 360,000 compounds, 1.6% hits; HT-1080-NT fibrosarcoma viability, CellTiter-Glo ATP luminescence, 48 h;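 note: NT is the 2HG producing partner of a matched IDH1 knockdown line; nearly all actives have a fitted effect of over 55% in size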
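Fibrosarcoma NT cells, 750 per well in 5% FBS RPMI, were exposed to compound for 48 hours. Viability: CellTiter-Glo luminescence.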
KB-3-1 tox – kills parental KB-3-1 adenocarcinoma cells; KB-3-1 viability, CellTiter-Glo ATP luminescence, 72 h; Potency, µM (titrated, usually from 46.1 µM), hits mostly cytotoxic; 400,000 compounds, 1.4% hits; AID 1347075; note: nearly all actives have a fitted effect of over 60% in size
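Luminescent ATP read-out (CellTiter-Glo) measures survival of drug-naive KB-3-1 cells after 72 h compound exposure at 37 °C. Titration series was screened from lowest to highest concentration, with DMSO vehicle plates as background controls.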
KB-V1 MDR tox – kills drug-selected multidrug resistant KB-V1 cells; KB-V1 MDR cells viability, CellTiter-Glo, 72 h; Potency, µM (series often up to 46.1 µM), usual class: cytotoxic; 400,000 compounds, 3.4% hits; AID 1347076; note: nearly all actives have a fitted effect of over 60% in size
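Following 72 h at 37 degrees C with compound, KB-V1 cell viability was read by CellTiter-Glo luminescence, medium being phenol-red-free DMEM plus 10% FBS; concentration-response parameters came from normalized, curve-fitted qHTS data.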
HT1080 IDH1KD tx – toxicity to HT-1080 IDH1 knockdown cells (counter line); HT-1080 IDH1 knockdown viability, ATP luminescence, 48 h; Potency, µM (titrated, usually from 46.1 µM), hits mostly cytotoxic; 360,000 compounds, 2% hits; AID 686971
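CellTiter-Glo luminescence after 48 h compound exposure at 37 degrees C of IDH1-knockdown HT-1080 cells in 5% FBS RPMI. %Activity scaled between DMSO wells and cell-free media wells, with curves fitted and assigned curve classes.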
Numbers stand for hits; i = inactive; ? = inconclusive; nt = no result given; ! = not confirmed by another sample; [ ] = remark or other dose. Calls come from the whole dose curve; as a rule, active = well fitted curve in the direction sought with a large enough effect; inconclusive = small, poorly fitted or top-dose-only effect, or another doubt; inactive = no such curve, though single readings can be large; an effect the other way counts as inactive or inconclusive.

SMILES	SW480 rerep	MCF10A rereplic	HT1080-NT tox	KB-3-1 tox	KB-V1 MDR tox	HT1080 IDH1KD tx
COc1ccc(C(=O)Nc2ccc(S(=O)(=O)NC(C)(C)C)cc2)cc1[N+](=O)[O-]	i	0.13µM	i	i	?	i
CC(C)n1c(O)c(/C=C2\C=NN=C2c2ccccc2)sc1=S	i	?	21µM	i	?	21µM
Cc1nnsc1NC(=O)OCc1ccc(Cl)cc1Cl	i	i	i	i	i	i
COc1ccc(CCn2c(=O)c3cccnc3n(CC(=O)Nc3ccc(C)c(F)c3)c2=O)cc1OC	nt	nt	nt	i	i	nt
CCN(Cc1ccccc1)C(=S)Nc1cc(C(=O)OC)ccc1C(=O)OC	i	i	i	i	15µM	i
CCCCn1c(SCC(=O)NCc2ccc(C)cc2)nc2c(sc3ccccc32)c1=O	nt	nt	nt	i	?	nt
O=C(O)CN(CCOCCOCCN(CC(=O)O)CC(=O)O)CC(=O)O	i	i	nt	nt	nt	nt
COc1ccc(NC(=O)C2(C)Cc3c(-c4ccc5c(c4)OCO5)ccnc3O2)cn1 (configuration not stated)	nt	nt	?	5.8µM	11.6µM	2.91µM
CCOc1ccc(CCNC(=O)c2cccc(-n3c(C)nc4cccnc43)c2C)cc1	nt	nt	nt	?	i	nt
Cc1ccc(-c2ccnc(-c3ccc(O)cc3)n2)cc1	i	i	i	i	?	i
Cc1cccc(C)c1NC(=O)CN1CCN(C(=O)CNC(=O)c2ccc(-c3ccccc3)cc2)CC1	nt	nt	i	?	18.4µM	?
Cc1ccc(-n2nc3cc(C)c(NC(=O)COc4ccccc4)cc3n2)cc1	nt	nt	nt	i	?	nt
CC(Cc1cccs1)NC(=S)Nc1ccc(Cl)cc1 (configuration not stated)	i	20.6µM	?	i	i	?
Cc1cc(C)c2nc(N3CCCC(C(=O)NCc4cccc(Cl)c4)C3)sc2c1 (configuration not stated)	nt	nt	nt	i	i	nt
O=C(c1ccc2c(=O)n(Cc3ccccc3)c(=S)[nH]c2c1)N1CCOCC1	i	i	i	i	i	i
COc1ccc([C@H]2C[C@H](O)[C@@H](n3cc(-c4ccc(F)cc4)nn3)CN2Cc2cccs2)cc1	nt	nt	2.9µM	?	?	4.6µM
COc1ccc(C(c2nnnn2Cc2ccccc2)N2CCN(C(=O)c3ccco3)CC2)cc1 (configuration not stated)	i	i	i	i	i	i
N#CCCN(C(=O)COC(=O)c1nc(Cl)ccc1Cl)c1ccccc1	i	i	i	i	i	i
COc1ccc(C2=NN(S(=O)(=O)c3ccccc3)C(c3ccccc3)C2)cc1 (configuration not stated)	?	i	i	i	?	i
CC(C)CNS(=O)(=O)c1ccccc1C(=O)N1CCCCC1	i	i	i	i	15µM	i
Cc1ccc(S(=O)(=O)N(C)CC(=O)N(CC(C)C)C2CCS(=O)(=O)C2)cc1 (configuration not stated)	4.1µM	i	i	i	i	i
CCc1ccc(N=C2NC(=O)CS2)cc1	i	i	i	i	?	i
COc1cc(S(=O)(=O)Nc2ccccc2N2CCCCC2)ccc1NC(C)=O	?	18.4µM	16.4µM	i	i	8.2µM
O=C1C(c2cc(=O)c3ccccc3[nH]2)=C(O)c2ccccc21	i	?	i	i	i	i
COc1ccc(C)cc1-n1nnnc1SCC(=O)Nc1cc(C)on1	i	i	i	i	i	i
SMILES	SW480 rerep	MCF10A rereplic	HT1080-NT tox	KB-3-1 tox	KB-V1 MDR tox	HT1080 IDH1KD tx
Cc1sc(C2C(C#N)=C(N)N(c3ccc(Cl)cc3)C3=C2C(=O)CCC3)cc1CN1CCOCC1 (configuration not stated)	nt	nt	nt	i	i	nt
CCCN(CCC)C(=O)Cn1c(=O)n(-c2ccc(C)c(C)c2)c(=O)c2c3c(sc21)CCCCC3	nt	nt	nt	i	i	nt
CC(C)(C)OC(=O)N1CCC(NC(=O)c2[nH]cnc2C(=O)Nc2ccccc2F)CC1	nt	nt	i	i	i	i
COc1cc(CN(C)Cc2cc(=O)n3ccsc3n2)ccc1OC(F)F	?	i	i	i	13µM	i
O=C(Nc1ccccc1)Nc1ccc(F)cc1F	8.2µM	i	i	i	i	i
O=C(c1ccccc1)c1nn(-c2ccc(Cl)cc2)cc1C(=O)c1cc2ccccc2oc1=O	i	?	i	?	7.31µM	i
Cc1ccc([N+](=O)[O-])cc1-c1ccc(/C=N/NC(=O)c2cc3c(ccc4ccccc43)o2)o1	i	i	i	i	i	i
CC1=C(C(=O)Nc2ccccc2C)C(c2cccs2)n2nc(SCc3cc(C)ccc3C)nc2N1 (configuration not stated)	nt	nt	nt	i	?	nt
NNC(=O)CN1C(c2ccccc2)=Nc2ccc(Br)cc2C1c1ccccc1 (configuration not stated)	i	i	?	i	i	?
CCOC(=O)[C@H](CCc1ccccc1)N[C@@H](C)C(=O)N1Cc2ccccc2C[C@H]1C(=O)O	i	0.12µM	i	i	i	i
COc1ccc(C(=O)NCCn2cc(SCC(=O)NCCc3ccc(OC)c(OC)c3)c3ccccc32)cc1	nt	nt	nt	i	i	nt
CCCn1c(O)c(N=N)c2ccccc21	i	i	i	i	i	i
COc1ccc(-n2nc3cc(C)c(NC(=O)c4ccc(C)cc4C)cc3n2)cc1Cl	nt	nt	nt	i	?	nt
C=CC12C=CC=CN1C(C(=O)OC)=C(C(=O)OC)C(C(=O)OC)=C2C(=O)OC (configuration not stated)	i	i	i	i	18µM	i
Cc1cc2nc(C(C)(C)C)c(Cc3ccsc3)n2c(C)c1Br	nt	nt	29µM	i	i	?
COc1cc2c(NC3CCN(C)CC3)nc(N3CCCCC3)nc2cc1OCCOCCN(C)C	nt	nt	nt	i	i	nt
O=C(c1ccccc1O)N1N=C(c2ccccc2)CC1(O)C(F)(F)F (configuration not stated)	?	20.6µM	i	i	i	i
Clc1nc(NCCc2ccccc2)c2cn[nH]c2n1	i	?	i	i	1.2µM	i
Cc1nc2c(OCc3ccc(C#N)cc3)cccn2c1N(C)Cc1cccs1	nt	nt	i	?	15µM	i
CCOC(=O)C(=CNc1cc(C)ccc1C)C(=O)OCC	i	i	i	i	13µM	i
CN(C)S(=O)(=O)c1cccc(NC(=O)COc2ccccc2C(=O)NCc2ccccc2)c1	i	i	i	?	10µM	i
COc1ccc(-c2csc(NC(=O)CCCc3nc4ccccc4c(=O)[nH]3)n2)cc1OC	i	i	i	i	i	i

High-throughput results deposited in PubChem BioAssay by National Center for Advancing Translational Sciences (NCATS).
